{"source": "PubChem BioAssay (Tox21)", "note": "Records with an inconclusive call do not appear. Calls of active or inactive are those of the source. Unless noted, calls come from the whole dose curve; as a rule, active = well fitted cell-killing curve with a large enough effect in the repeat runs; inconclusive = weak or mixed curves, or effect the other way; inactive = flat fitted curve, though single readings scatter. Starred links: 1 amine or outer side, 2 acyl side, 3 side chain; linkers in the order of their positions; H or OH if unused. Positions of bridges follow the written chain, without caps; N, C: chain ends. Non-standard residues stand in square brackets, D forms with d. Residues, ends and D or L forms follow the SMILES beside them. *: point of attachment. X5 = NC1=N[C@@H]([C@H](N[*:1])C(=O)[*:2])C[C@H](O)N1; ΔAla(Z-3-ureido) = NC(=O)N/C=C(\\N)C(=O)O; β3hOrn = NCCC[C@H](N)CC(=O)*; Dap = NC[C@H](N)C(=O)O", "data": [{"test": "qHTS assay to identify small molecule antagonists of the estrogen receptor alpha (ER-alpha) signaling pathway using the BG1 cell line (AID 743080; calls by dose curve;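 note: BG1 cells stimulated with 17beta-estradiol alongside compound; nearly all actives have a fitted effect of over 25% in size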)", "details": "BG1Luc4E2 ERE-luciferase antagonist mode, luminescence; series mostly up to 70.3 µM; activity change, negative = inhibition: at the top concentration", "procedure,_shortened": "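Readout is ONE-Glo luminescence, taken 30 min at room temperature after reagent addition, preceded by a CellTiter-Fluor viability read; BG1-Luc-4E2 cells had received compound and 17beta-estradiol for 21.5 h at 37 C.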", "values": [{"molecule": "CCN(CC)c1ccc(N=Nc2ccc(S(=O)(=O)N(C)C)cc2)c(S(=O)(=O)NCC[n+]2ccccc2)c1", "activity change, negative = inhibition": "-0.83% (inactive)"}, {"molecule": "O=C[C@H](O)[C@@H](O)[C@H](O[C@H]1O[C@H](CO)[C@@H](O[C@H]2O[C@H](CO)[C@@H](O)[C@H](O)[C@H]2O)[C@H](O)[C@H]1O)[C@H](O)CO", "activity change, negative = inhibition": "14.2% (inactive)"}, {"molecule": "CC(=O)N[C@@H](CC(=O)N[C@@H](CCC(=O)O)C(=O)O)C(=O)O", "activity change, negative = inhibition": "6.75% (inactive)"}, {"molecule": "CC1(C)S[C@@H]2[C@H](NC(=O)C(C(=O)Oc3ccc4c(c3)CCC4)c3ccccc3)C(=O)N2[C@H]1C(=O)O", "note": "(some centres undefined)", "activity change, negative = inhibition": "0% (inactive)"}, {"molecule": "Cc1c(O)cc2c(c1C)O[C@](C)(CCC[C@H](C)CCC[C@H](C)CCCC(C)C)CC2", "activity change, negative = inhibition": "1.93% (inactive)"}, {"molecule": "CCCCCCCCCCCCCCCC(=O)OC[C@@H](COP(=O)([O-])OCC[N+](C)(C)C)OC(=O)CCCCCCCCCCCCCCC", "activity change, negative = inhibition": "5.05% (inactive)"}, {"molecule": "CCCCCCCCCCCCCCCCCCOP(=O)([O-])OC1CC[N+](C)(C)CC1", "activity change, negative = inhibition": "21.7% [at 32.5 µM] (inactive)"}]}, {"test": "qHTS assay to identify small molecule antagonists of the estrogen receptor alpha (ER-alpha) signaling pathway using the BG1 cell line - cell viability counter screen (AID 743081);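 note: compound given together with 17beta-estradiol as the ER stimulus; nearly all actives have a fitted effect of over 45% in size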", "details": "BG1Luc4E2 viability, CellTiter-Fluor, 22 h; series mostly up to 70.3 µM; activity change, negative = cytotoxicity: at the top concentration", "values": [{"molecule": "C=C1c2c(Cl)ccc(O)c2C(O)=C2C(=O)[C@]3(O)C(O)=C(C(N)=O)C(=O)[C@@H](N(C)C)[C@@H]3[C@@H](O)[C@H]12", "activity change, negative = cytotoxicity": "-0.713% [at 32.5 µM] (inactive)"}, {"molecule": "CCCCCCCCCCCCCCCCCC(=O)OCCO", "activity change, negative = cytotoxicity": "-1.2% (inactive)"}, {"molecule": "COc1cc(S(C)=O)ccc1-c1nc2ncccc2[nH]1", "note": "(centres undefined)", "activity change, negative = cytotoxicity": "13.2% (inactive)"}, {"molecule": "c1ccc2c(CCC3CCNCC3)c[nH]c2c1", "activity change, negative = cytotoxicity": "-15% (inactive)"}, {"molecule": "CN[C@@H]1[C@@H](O)[C@@H](O[C@@H]2[C@@H](O)[C@H](OC3OC(CN)=CCC3N)[C@@H](N)C[C@H]2N)OC[C@]1(C)O", "note": "(some centres undefined)", "activity change, negative = cytotoxicity": "14.8% [at 32.5 µM] (inactive)"}, {"molecule": "O=c1[nH]cnc2[nH]cc(CN3CCCCC3)c12", "activity change, negative = cytotoxicity": "0% (inactive)"}, {"molecule": "O=C(O)c1ccc(OCCn2ccnc2)cc1", "activity change, negative = cytotoxicity": "1.5% (inactive)"}, {"molecule": "CN(CCO)CC(O)Cn1cnc2c1c(=O)n(C)c(=O)n2C", "note": "(centres undefined) (tested in a mixture with another compound)", "activity change, negative = cytotoxicity": "-11.1% (inactive)"}, {"molecule": "CN=C(NC)NCc1ccccc1", "activity change, negative = cytotoxicity": "-16.1% (inactive)"}, {"molecule": "C[N+](C)(CCCCCC[N+](C)(C)C1c2ccccc2-c2ccccc21)C1c2ccccc2-c2ccccc21", "activity change, negative = cytotoxicity": "26.5% (inactive)"}, {"molecule": "CCCC(=O)N1CCCN(c2nc(N)c3cc(OC)c(OC)cc3n2)CC1", "activity change, negative = cytotoxicity": "-1.39% (inactive)"}, {"molecule": "OCC(O)COc1ccc(Cl)cc1", "note": "(centres undefined)", "activity change, negative = cytotoxicity": "-1.13% (inactive)"}, {"molecule": "C[C@]12CCC(=O)C=C1CC[C@@H]1[C@@H]2[C@@H](O)C[C@@]2(C)[C@H]1CC[C@]2(O)C(=O)COP(=O)(O)O", "activity change, negative = cytotoxicity": "-11.4% (inactive)"}, {"molecule": "Cc1ccccc1CNc1ncnc2c1ncn2[C@@H]1O[C@H](CO)[C@@H](O)[C@H]1O", "activity change, negative = cytotoxicity": "3.44% (inactive)"}, {"molecule": "CC(=O)OC[C@H]1O[C@@H](O[C@H]2[C@H](O)[C@@H](OC(=O)c3ccccc3C(=O)O)[C@H](O)O[C@@H]2COC(C)=O)[C@H](O)[C@@H](OC(=O)c2ccccc2C(=O)O)[C@@H]1O", "activity change, negative = cytotoxicity": "4.63% (inactive)"}, {"molecule": "CCC(C)C(C(=O)OCC[N+](C)(CC)CC)c1ccccc1", "note": "(centres undefined)", "activity change, negative = cytotoxicity": "-0.649% (inactive)"}, {"molecule": "CCOC(=O)[C@H](CCc1ccccc1)N[C@H]1CCCN2CCC[C@@H](C(=O)O)N2C1=O", "activity change, negative = cytotoxicity": "10.5% (inactive)"}, {"molecule": "C#CCC(Cc1cnc2nc(N)nc(N)c2n1)c1ccc(C(=O)N[C@@H](CCC(=O)O)C(=O)O)cc1", "note": "(some centres undefined)", "activity change, negative = cytotoxicity": "-22.7% (inactive)"}, {"molecule": "NCCC[C@H](N)CC(=O)N[C@H]1CNC(=O)[C@H]([C@H]2C[C@H](O)NC(N)=N2)NC(=O)/C(=C/NC(N)=O)NC(=O)[C@H](CO)NC(=O)[C@H](CO)NC1=O", "note": "(β3hOrn-[Dap]SS[ΔAla(Z-3-ureido)][X5]; lactam 1-C)", "activity change, negative = cytotoxicity": "4.91% (inactive)"}, {"molecule": "O=C[C@H](O)[C@@H](O)[C@H](O[C@H]1O[C@H](CO)[C@@H](O[C@H]2O[C@H](CO)[C@@H](O)[C@H](O)[C@H]2O)[C@H](O)[C@H]1O)[C@H](O)CO", "activity change, negative = cytotoxicity": "4.84% (inactive)"}, {"molecule": "CC(=O)N[C@@H](CC(=O)N[C@@H](CCC(=O)O)C(=O)O)C(=O)O", "activity change, negative = cytotoxicity": "14.7% (inactive)"}, {"molecule": "CC1(C)S[C@@H]2[C@H](NC(=O)C(C(=O)Oc3ccc4c(c3)CCC4)c3ccccc3)C(=O)N2[C@H]1C(=O)O", "note": "(some centres undefined)", "activity change, negative = cytotoxicity": "12.6% (inactive)"}, {"molecule": "C[C@]12CC[C@@H]3c4ccc(OS(=O)(=O)O)cc4CC[C@H]3[C@@H]1CCC2=O", "activity change, negative = cytotoxicity": "15.2% (inactive)"}, {"molecule": "Cc1c(O)cc2c(c1C)O[C@](C)(CCC[C@H](C)CCC[C@H](C)CCCC(C)C)CC2", "activity change, negative = cytotoxicity": "-3.61% (inactive)"}, {"molecule": "CCCCCCCCCCCCCCCC(=O)OC[C@@H](COP(=O)([O-])OCC[N+](C)(C)C)OC(=O)CCCCCCCCCCCCCCC", "activity change, negative = cytotoxicity": "15.1% (inactive)"}, {"molecule": "CCCCCCCCCCCCCCCCCCOP(=O)([O-])OC1CC[N+](C)(C)CC1", "activity change, negative = cytotoxicity": "1.22% [at 32.5 µM] (inactive)"}, {"molecule": "CO[C@H]1[C@@H](O)[C@H](N)[C@@H](O[C@H]2O[C@H]([C@H](C)N)CC[C@H]2N)[C@H](O)[C@@H]1N(C)C(=O)CN", "activity change, negative = cytotoxicity": "5.65% (inactive)"}]}]}
